# Results from ChEMBL document CHEMBL3988442, “University of Dundee, Small-Polar-MMV Screening Library” (2021).
# Measured potencies and affinities stand elsewhere.
# Target: Protein translocase subunit SecA (Escherichia coli (strain K12)) (UniProt P10408)
# Assay: Assay to Identify E. coli SecA ATPase Inhibitors
# Assay type: functional
# Design: scale not given: direction of the effect not stated beside the values
# Details: 30 µM
# Protein translocase subunit SecA (Escherichia coli (strain K12)), sequence (P10408 whole entry): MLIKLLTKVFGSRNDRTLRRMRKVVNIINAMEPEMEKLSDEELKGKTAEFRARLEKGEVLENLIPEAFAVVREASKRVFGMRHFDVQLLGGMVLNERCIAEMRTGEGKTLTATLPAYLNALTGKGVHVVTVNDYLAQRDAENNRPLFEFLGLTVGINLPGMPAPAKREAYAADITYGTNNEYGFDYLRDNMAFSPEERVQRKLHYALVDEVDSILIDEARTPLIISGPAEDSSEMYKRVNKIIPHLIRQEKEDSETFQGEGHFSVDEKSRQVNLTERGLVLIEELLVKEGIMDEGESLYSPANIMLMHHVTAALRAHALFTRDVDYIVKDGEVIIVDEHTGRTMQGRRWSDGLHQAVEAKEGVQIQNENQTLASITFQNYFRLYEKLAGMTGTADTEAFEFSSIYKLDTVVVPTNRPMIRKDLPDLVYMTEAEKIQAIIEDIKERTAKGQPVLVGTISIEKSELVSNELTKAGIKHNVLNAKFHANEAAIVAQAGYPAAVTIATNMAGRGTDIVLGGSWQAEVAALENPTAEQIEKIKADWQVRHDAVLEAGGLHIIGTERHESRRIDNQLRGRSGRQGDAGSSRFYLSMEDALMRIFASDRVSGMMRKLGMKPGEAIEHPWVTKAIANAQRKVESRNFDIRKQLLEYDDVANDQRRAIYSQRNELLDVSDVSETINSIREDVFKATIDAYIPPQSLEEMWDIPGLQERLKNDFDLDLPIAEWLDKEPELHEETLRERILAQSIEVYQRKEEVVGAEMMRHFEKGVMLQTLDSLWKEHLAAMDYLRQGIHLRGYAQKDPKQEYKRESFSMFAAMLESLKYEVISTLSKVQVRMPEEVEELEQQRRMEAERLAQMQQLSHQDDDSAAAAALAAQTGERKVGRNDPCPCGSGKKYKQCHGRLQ
row,SMILES,Percent Effect [%]
1,CC(Nc1cccc(CN2CCOC2=O)c1)C(=O)N1CCNC1=O (stereo not given),-10.4
2,COC[C@@H]1CC[C@H]2[C@H](CCN2S(=O)(=O)c2cccc(C)c2)O1,-1.1
3,O=C(c1ccc(F)cc1F)N1CC[C@H](O)[C@@H](N2CCOCC2)CC1,-1.33
4,COc1cccc(-n2nnc(C(=O)N3CCCC3)c2C)c1,-0.683
5,Cc1nc(C(=O)N2CCc3c(nc(-c4ccncc4)[nH]c3=O)C2)cs1,-4.53
6,CN1CCC/C1=N\S(=O)(=O)c1ccc(NC(=O)c2cccs2)cc1,0.351
7,c1csc(-c2nc(CNC3CCc4ncnn4C3)cs2)c1 (stereo not given),-3.1
8,Cc1ccc(C(=O)N2Cc3c(CN4CCCCC4)nn(C)c3C2)cc1C,-5.88
9,O=C1CC2(CCN(CC3CC3)C2)CN1c1ccc2c(c1)OCO2 (stereo not given),-2.02
10,COCc1nc(C(=O)NS(=O)(=O)c2ccc(C)cc2C)cs1,-3.05
11,Cc1nn(C)cc1CCC(=O)N1CCCC(n2cncn2)C1 (stereo not given),-2.9
12,COCC(=O)N1CCC2(CCN(Cc3ccccn3)CC2)CC1,-4.25
13,COc1ccccc1OCC(=O)NS(=O)(=O)c1ccc(C)s1,-1.64
14,Cc1ncsc1C(=O)N(Cc1cccnc1)C1CC1,-0.351
15,Cn1cnc2c1CCN(CCS(=O)(=O)c1ccccc1)C2,-3.11
16,CN(C(=O)Cc1c[nH]c2ccccc12)C1CCN(c2ccccn2)CC1,-4.77
17,CC1COCCN1C(=O)c1cccc(OCc2cscn2)c1 (stereo not given),-2.94
18,Cn1cccc1C(=O)N1CCCC2(CCCN2Cc2cccnc2)C1 (stereo not given),-10.1
19,CC(C)(C)c1n[nH]c(C2CN(C(=O)CCc3cscn3)CCO2)n1 (stereo not given),-2.17
20,CN(Cc1noc(C2CC2)n1)C1CCN(Cc2nnc(C3CC3)o2)C1 (stereo not given),4.16

row,SMILES,Percent Effect [%]
1,CC(C)c1nn(C)c(N2CCOCC2)c1CNCC(=O)N(C)C,-2.05
2,CS(=O)(=O)NCc1ncn2c1CN(C(=O)CC1CCCC1)CCC2,-1.59
3,Cc1nc(C2CCN(C(=O)CO)CC2)cc(N2CCOCC2)n1,-2.95
4,Cn1cc(CNCC2Cn3nnc(-c4ccccc4)c3CO2)cn1 (stereo not given),-4.8
5,CS(=O)(=O)c1ccccc1C(=O)NCCCN1CCc2ccccc2C1,-5.27
6,CCOC(=O)N1CCN(C(=O)c2ccc3ccn(C)c3c2)CC1,-3.31
7,Cc1ccc(-c2cc(CN3CCCC(Cn4cncn4)C3)on2)cc1 (stereo not given),-6.67
8,COc1ccc(C2CC(=O)Nc3c2nc2n3CCCC2)cc1OC (stereo not given),-2.41
9,Cn1cc(CN2CCCN(C(=O)c3cn4ccccc4n3)CC2)cn1,-2.59
10,CCc1ccc(NC(=O)C2OC(c3cccs3)=NN2C(C)=O)cc1 (stereo not given),-5.81
11,CC(=O)N1CCCN(CC(C)(O)c2cccc(C(F)(F)F)c2)CC1 (stereo not given),-3.98
12,c1ncn(CC2CN(Cc3noc(C4CC4)n3)CCO2)n1 (stereo not given),-7.36
13,Cc1c[nH]nc1C1CCCCN1C(=O)Cn1cc(Cl)cn1 (stereo not given),-0.928
14,Cc1cnn(CC2CCCCN2CCCS(N)(=O)=O)c1 (stereo not given),-1.01
15,Cn1cc(C(=O)N2CCCC(n3cccn3)C2)c2ccccc21 (stereo not given),-1.25
16,CC(=O)N1CCC2(CC1)C(=O)N(CC1CC1)c1ccccc12,-5.06
17,CC1CCN(C(=O)c2cccc3ncccc23)CC1,-2.07
18,O=C(c1cc2cc(F)ccc2[nH]1)N1CCC(Nc2cccnn2)CC1,-5.68
19,Cc1nccn1-c1cccc(C2CCCN2S(=O)(=O)N(C)C)n1 (stereo not given),-4.04
20,CC(C)CN1CCN(C)C2(CCN(Cc3ccsc3)CC2)C1=O,-3.52
